Screens: PubChem BioAssay, The Scripps Research Institute Molecular Screening Center
PLC-beta3 inh: human PLC-beta3 inhibitors, primary screen, biochemical, fluorescence; 1-phosphatidylinositol 4,5-bisphosphate phosphodiesterase beta-3 (Homo sapiens), Q01970; inhibition, % at 12.2 µM; Purified PLC-beta3, fluorogenic substrate; AID 720704, 2013; 370,000 compounds, 0.18% hits; in the data active means inhibition above about 11%;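 further: 0% = median of compound wells on plate and 100% = full blocker control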
PLCg1 inh: PLC-gamma1 enzyme inhibitors, primary screen, biochemical, fluorescence, purified enzyme. 1-phosphatidylinositol 4,5-bisphosphate phosphodiesterase gamma-1 (Homo sapiens), P19174. inhibition, % at 12.2 µM. 370,000 compounds, 0.84% hits. fluorogenic substrate; in the data active means inhibition above about 9.5%
ADAM10 inh: human ADAM10 inhibitors, primary screen, biochemical, QFRET, HTS; Disintegrin and metalloproteinase domain-containing protein 10 (Homo sapiens), O14672; recombinant ADAM10, EDANS/DABCYL FRET peptide cleavage, 3 h; inhibition, % at 7 µM; 370,000 compounds, 0.62% hits; AID 720582, 2013;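 active means inhibition above a per-campaign cutoff equal to the mean of compounds falling between control-based bounds plus 3 SD, cut at about 20% in these data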;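 further: 0% = DMSO wells while the 100% control is not disclosed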
Target sequence (O14672 214-748 limits assumed): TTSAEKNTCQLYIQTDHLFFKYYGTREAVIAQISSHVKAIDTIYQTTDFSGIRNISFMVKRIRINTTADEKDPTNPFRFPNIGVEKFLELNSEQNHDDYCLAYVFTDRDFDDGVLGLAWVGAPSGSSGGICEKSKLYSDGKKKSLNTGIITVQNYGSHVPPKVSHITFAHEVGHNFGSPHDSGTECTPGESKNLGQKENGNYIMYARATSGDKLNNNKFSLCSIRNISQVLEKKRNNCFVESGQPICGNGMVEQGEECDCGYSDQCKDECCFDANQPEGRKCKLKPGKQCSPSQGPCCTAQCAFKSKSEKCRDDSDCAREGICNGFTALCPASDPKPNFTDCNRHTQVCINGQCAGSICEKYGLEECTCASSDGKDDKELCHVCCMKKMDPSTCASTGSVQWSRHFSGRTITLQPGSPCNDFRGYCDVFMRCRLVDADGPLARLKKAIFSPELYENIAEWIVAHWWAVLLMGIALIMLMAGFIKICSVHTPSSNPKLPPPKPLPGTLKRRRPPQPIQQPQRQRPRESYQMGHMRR
ADAM17 inh: ADAM17 inhibitors, primary screen, biochemical, QFRET; 370,000 compounds, 0.83% hits; recombinant ADAM17, EDANS/DABCYL FRET peptide cleavage; AID 720648, 2013; Disintegrin and metalloproteinase domain-containing protein 17 (Homo sapiens), P78536; inhibition, % at 6.95 µM;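 active means inhibition above the mean of compounds lying between control limits plus 3 SD, set per campaign, cut at about 8.5% in these data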;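 further: 0% = DMSO-only wells as the low control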
KLK7 zymogen act: proKLK7 zymogen activators, primary screen, biochemical, fluorescence intensity; purified proKLK7, EDANS-DABCYL substrate fluorescence; 100% is mature enzyme control, 0% vehicle; activation, % at 7 µM; 370,000 compounds, 0.9% hits; Kallikrein-7 (Homo sapiens), P49862;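 active means activation above the mean of all tested compounds plus 3 SD, computed per campaign excluding outliers beyond control limits, cut at about 13% in these data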
ADAM10 ctr: ADAM10 inhibitors, counter-screen for ADAM17 exosite inhibitor project, biochemical, FRET, human ADAM10; shares compounds with ADAM17 inh; recombinant ADAM10, EDANS/DABCYL FRET peptide cleavage, 3 h; inhibition, % at 6.95 µM; 2,900 compounds, 47% hits; AID 743256, 2014;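 active means mean inhibition over the triplicate runs exceeds the activity threshold set in the earlier primary screen, cut at about 20% in these data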;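 further: 0% = DMSO wells and 100% = marimastat wells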
ADAM17 confirm: ADAM17 inhibitors, hit retest, confirmation, biochemical, QFRET peptide cleavage | shares compounds with ADAM17 inh | AID 743257, 2014 | inhibition, % at 6.95 µM | recombinant ADAM17, EDANS/DABCYL QFRET peptide cleavage | 2,900 compounds, 65% hits;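 active means mean inhibition across replicates above the hit cutoff set in the primary screen, cut at about 8.5% in these data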;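 further: 0% = DMSO wells and 100% = marimastat wells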
The depositor's hits bear a star; i = inactive; / = no result given. Sampled rows, rich in hits. Any-hit rate of the full collection: about 2.9%.

SMILES	PLC-beta3 inh	PLCg1 inh	ADAM10 inh	ADAM17 inh	KLK7 zymogen act	ADAM10 ctr	ADAM17 confirm
COCCN1C(=O)N(c2cccc(OC)c2)C(=O)C1CC(=O)Nc1ccc(OC)cc1 (stereo not drawn)	2	-1	10	-1	0	/	/
Cc1ccc(S(=O)(=O)N(C)c2ccc(OCc3cccc(C)c3)cc2)cc1	-8	5	2	3	0	/	/
COC(=O)c1cc(-c2cnc(OC)nc2OC)c(=O)n2c1CCC2	0	-3	-7	-5	0	/	/
O=C(CNC(=O)/C(=C\c1ccc(Br)cc1)NC(=O)c1ccccc1)OCc1ccccc1	-13	-6	12	10*	1	22*	6
COc1ccccc1-n1c(-c2cc(-c3ccc(F)cc3)n[nH]2)n[nH]c1=S	-1	1	7	4	0	/	/
COc1ccc(S(=O)(=O)N2CCCCC2)cc1NC(=O)Cc1c[nH]c2ccccc12	1	0	9	2	0	/	/
CCCCCCCCn1cnc2c(N)c(C)c(C)cc21	4	5	7	8.8*	1	19	9.0*
COC(=O)[C@]12C[C@H](CC(=O)NCC3CCCCC3)C(=O)N(CCc3ccc(OC)c(OC)c3)C1=C[C@H](COCc1ccccc1)O[C@@H]2C	5	5	6	11*	1	26*	9.1*
COc1cccc(S(=O)(=O)N(C)C[C@@H]2Oc3ncc(Br)cc3C(=O)N([C@H](C)CO)C[C@@H]2C)c1	0	1	-6	-4	0	/	/
CCc1ccc(NC2=CC(=O)CC(c3ccco3)C2)cc1 (stereo not drawn)	-12	-9	15	9.6*	-2	-6	2
O=C1CCN(S(=O)(=O)c2ccccc2)CCN1CCOCc1cccc(F)c1	6	7	11	10*	0	-3	3
O=C(COC(=O)c1cc(S(=O)(=O)N2CCOCC2)ccc1F)NCCc1ccc(F)cc1	1	1	-6	-5	0	/	/
Cc1ccc(OC(=O)c2ccc(S(=O)(=O)N(C)C)cc2)c(-n2nc3ccccc3n2)c1	0	4	8	9.1*	0	32*	17*
Clc1ccc(N2COC3c4cccc5cccc(c45)C32)cc1 (stereo not drawn)	1	1	7	9.2*	0	-2	4
CSCSC1=C(C#N)C(c2ccccc2Cl)C(C(C)=O)=C(C)N1 (stereo not drawn)	-1	4	4	15*	0	10	9.3*
CN(C)c1cccc(/C=C2\CC3(OC(=O)C4CCCC4)CCCN2C3)c1 (stereo not drawn)	-13	-8	-27	-6	-1	/	/
Cc1ccccc1-c1csc(C(C)(O)c2ccccc2)n1 (stereo not drawn)	5	3	5	4	0	/	/
O=C(/C=C/c1cccc([N+](=O)[O-])c1)NCc1ccccc1	0	1	-3	3	0	/	/
CC1CCCN(S(=O)(=O)c2cccc(-c3cn4cccnc4n3)c2)C1 (stereo not drawn)	-147	-106	i	-194	0	/	/
CCN(CC)c1ccc(NC(=O)c2cc3c(C)nn(-c4ccccc4)c3s2)cc1	-49	-37	19	13*	-8	6	10*
CCCc1cc(-c2[nH]ncc2-c2ccc3c(c2)OCCCO3)c(O)cc1OC	-1	-2	18	10*	0	28*	13*
CCc1ccccc1Nc1cc(C(=O)NCc2ccccn2)c2ccccc2n1	-40	-29	18	9.0*	1	-2	8
Cc1ccc(C(=O)N2CCC(Oc3cccnc3)CC2)cc1	-1	0	-5	-5	0	/	/
CC1(C(=O)NS(=O)(=O)C2CC2)CCN(C(=O)c2ccc(F)c(Cl)c2)C1 (stereo not drawn)	0	5	-4	-1	0	/	/
O=C(Nc1ccc(N2CCOCC2)c2nonc12)C1CCCC1	-2	-1	-1	-2	0	/	/
SMILES	PLC-beta3 inh	PLCg1 inh	ADAM10 inh	ADAM17 inh	KLK7 zymogen act	ADAM10 ctr	ADAM17 confirm
S=C(NCc1ccc(Cl)cc1)Nc1ccncc1	1	4	7	8.9*	0	8	13*
CCOC(=O)CNC(=O)c1cc2c(=O)[nH]c3ccc(C)cc3c2s1	-81	-56	-212	-81	-5	/	/
O=C(CN1c2cccc3cccc(c23)S1(=O)=O)N1CCOCC1	-345	-274	-264	-80	12	/	/
COc1cccc(/C=N/NC(=O)CN(CCc2ccccc2)S(=O)(=O)c2ccc(NC(C)=O)cc2)c1	-3	0	4	11*	0	24*	14*
COc1ccc2c(c1)O/C(=C\c1ccccc1C)C2=O	-122	-82	-12	-7	-7	/	/
CC1=C(C(=O)OCc2ccccc2)C(/C=C/c2ccccc2)NC(=S)N1 (stereo not drawn)	-15	4	18	12*	0	30*	15*
COc1ccc([C@H]2CN(Cc3ccccc3)C(=O)[C@@H]2CC(=O)Nc2ccccc2)cc1	3	1	1	2	0	/	/
CCCCC[C@@H](C)N1C[C@@H](COCc2ccccc2)Oc2cc(N3CCC[C@H]3CO)ccc2S1(=O)=O	-3	-1	18	9.9*	-1	23*	15*
CCOCCC(=O)Nc1ccc2c(c1)c(=O)n(C)n2C/C=C/c1ccccc1	-246	-180	i	-303	6	/	/
CCN(CC)CCN(C(=O)/C=C/c1cccs1)c1nc2ccc(F)cc2s1	-12	1	-9	1	-11	/	/
CCCCNC(=O)C1(C)CCN1Cc1cccc2c(OC)cc(C(=O)OCC)cc12 (stereo not drawn)	-29	-20	-19	-1	1	/	/
CCC(C)(C)n1nnnc1C(c1ccc(C)cc1)N(Cc1ccco1)Cc1cccs1 (stereo not drawn)	4	3	13	9.4*	0	7	5
